# According to PubChem BioAssay AID1508601 (ICCB-Longwood Screening Facility, Harvard Medical School, 2020):
# In all, about 5,700 compounds went through this assay and about 85 (1%) were called active. This is one part of a sample in which actives are shown more often than they occur. Cut-off read from the data, not from the text of the source: active = p53-positive nuclei above about 36% (passing the limit was not always enough); inactive = the rest.
# What was measured:
# [1] = nuclear p53 accumulation, HPV+ cells – imaging, p53-positive nuclei imaging, 24 h, 48 h (AID 1508601); conditions: 24/48 h
# [2] = biological target: Cellular tumor antigen p53 (Homo sapiens) (UniProt P04637); experiment: as above; conditions: 24/48 h, stronger effect = higher value
# Cellular tumor antigen p53 (Homo sapiens), sequence (P04637 whole entry, looked up): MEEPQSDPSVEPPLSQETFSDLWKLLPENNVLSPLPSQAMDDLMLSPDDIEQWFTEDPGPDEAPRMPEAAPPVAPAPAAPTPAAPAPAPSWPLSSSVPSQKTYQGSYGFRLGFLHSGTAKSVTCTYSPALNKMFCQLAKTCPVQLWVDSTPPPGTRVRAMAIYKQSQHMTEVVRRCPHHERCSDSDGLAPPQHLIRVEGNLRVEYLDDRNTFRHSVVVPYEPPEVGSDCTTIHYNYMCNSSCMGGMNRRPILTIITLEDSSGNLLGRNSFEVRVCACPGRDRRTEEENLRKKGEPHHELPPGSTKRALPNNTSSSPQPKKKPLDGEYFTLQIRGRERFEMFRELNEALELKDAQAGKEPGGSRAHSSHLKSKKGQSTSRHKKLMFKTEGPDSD
# [3] = measured here: cell number at 24 h, Library stock concentration: 3.33 mM
# [4] = measured here: cell number at 48 h, Library stock concentration: 3.33 mM
# [5] = Library stock concentration: 3.33 mM
# [6] = measured here: p53 positive nuclei at 24 h, Library stock concentration: 3.33 mM
# [7] = measured here: cell number at 24 h, Library stock concentration: 80 uM
# [8] = measured here: cell number at 24 h, Library stock concentration: 400 uM
# [9] = measured here: cell number at 24 h, Library stock concentration: 2 mM
# [10] = measured here: cell number at 24 h, Library stock concentration: 10 mM
# [11] = measured here: cell number at 48 h, Library stock concentration: 80 uM
# [12] = measured here: cell number at 48 h, Library stock concentration: 400 uM
# [13] = measured here: cell number at 48 h, Library stock concentration: 2 mM
# [14] = measured here: cell number at 48 h, Library stock concentration: 10 mM
# [15] = Library stock concentration: 80 uM
# [16] = Library stock concentration: 400 uM
# [17] = Library stock concentration: 2 mM
# [18] = Library stock concentration: 10 mM
# [19] = measured here: p53 positive nuclei at 24 h, Library stock concentration: 80 uM
# [20] = measured here: p53 positive nuclei at 24 h, Library stock concentration: 400 uM
# [21] = measured here: p53 positive nuclei at 24 h, Library stock concentration: 2 mM
# [22] = measured here: p53 positive nuclei at 24 h, Library stock concentration: 10 mM
smiles,measurement,setting,value
O=C1OC[C@@H](Cc2cccc(O)c2)[C@@H]1Cc1cccc(O)c1,"nuclei count, normalised","[1]; measured here: cell number at 24 h, concentration not given here",111%
same,"nuclei count, normalised","[1]; measured here: cell number at 48 h, concentration not given here",114%
same,"p53-positive nuclei, normalised",[2]; concentration not given here,-0.147% (inactive)
same,"p53-positive nuclei, normalised","[2]; measured here: p53 positive nuclei at 24 h, concentration not given here",-0.118%
COC1C[C@H]2CCC(C)[C@@](O)(O2)C(=O)C(=O)N2CCCC[C@H]2C(=O)OC(C(C)CC2CCC(OP(C)(C)=O)C(OC)C2)CC(=O)C(C)C=C(C)C(O)C(OC)C(=O)C(C)CC(C)C=CC=CC=C1C (stereo partly drawn),"nuclei count, normalised",[1]; [3],108%
same,"nuclei count, normalised",[1]; [4],105%
same,"p53-positive nuclei, normalised",[2]; [5],-0.656% (inactive)
same,"p53-positive nuclei, normalised",[2]; [6],-0.202%
COc1ccc(-c2nc(N3CCOCC3)c3sc(CN(C)c4ncc(C(=O)NO)cn4)cc3n2)cn1,"nuclei count, normalised",[1]; [7],47.5%
same,"nuclei count, normalised",[1]; [8],43.3%
same,"nuclei count, normalised",[1]; [9],39.6%
same,"nuclei count, normalised",[1]; [3],33.2%
same,"nuclei count, normalised",[1]; [10],31.5%
same,"nuclei count, normalised",[1]; [11],22.9%
same,"nuclei count, normalised",[1]; [12],21.1%
same,"nuclei count, normalised",[1]; [13],24.2%
same,"nuclei count, normalised",[1]; [4],21.9%
same,"nuclei count, normalised",[1]; [14],19%
same,"p53-positive nuclei, normalised",[2]; [15],96.8% (active)
same,"p53-positive nuclei, normalised",[2]; [16],94.6% (active)
same,"p53-positive nuclei, normalised",[2]; [17],98.6% (active)
same,"p53-positive nuclei, normalised",[2]; [5],65.1% (active)
same,"p53-positive nuclei, normalised",[2]; [18],81.6% (active)
same,"p53-positive nuclei, normalised",[2]; [19],77.1%
same,"p53-positive nuclei, normalised",[2]; [20],75.3%
same,"p53-positive nuclei, normalised",[2]; [21],81.2%
same,"p53-positive nuclei, normalised",[2]; [6],43.2%
same,"p53-positive nuclei, normalised",[2]; [22],59%
Cc1c(CN2CCN(C(=O)C(C)O)CC2)sc2c(N3CCOCC3)nc(-c3cnc(N)nc3)nc12 (stereo not drawn),"nuclei count, normalised",[1]; [7],107%
same,"nuclei count, normalised",[1]; [8],110%
same,"nuclei count, normalised",[1]; [9],89.3%
same,"nuclei count, normalised",[1]; [3],82.6%
same,"nuclei count, normalised",[1]; [10],84.4%
same,"nuclei count, normalised",[1]; [11],113%
same,"nuclei count, normalised",[1]; [12],112%
same,"nuclei count, normalised",[1]; [13],89%
same,"nuclei count, normalised",[1]; [4],84%
same,"nuclei count, normalised",[1]; [14],88.2%
same,"p53-positive nuclei, normalised",[2]; [15],0.00265% (inactive)
same,"p53-positive nuclei, normalised",[2]; [16],-0.106% (inactive)
same,"p53-positive nuclei, normalised",[2]; [17],-0.151% (inactive)
same,"p53-positive nuclei, normalised",[2]; [5],-0.349% (inactive)
same,"p53-positive nuclei, normalised",[2]; [18],-0.157% (inactive)
same,"p53-positive nuclei, normalised",[2]; [19],0.036%
same,"p53-positive nuclei, normalised",[2]; [20],-0.106%
same,"p53-positive nuclei, normalised",[2]; [21],-0.151%
same,"p53-positive nuclei, normalised",[2]; [6],-0.356%
same,"p53-positive nuclei, normalised",[2]; [22],-0.0302%
